Results on 33 targets are retold here after the supplement of paper PMC10849652.

The full data set covers some 7,900 targets. This sample favours those with a hit. About 0.6% of all pairs of compound and target were hits.

Chain of UniProt Q6N075 (Q6N075 whole entry, looked up): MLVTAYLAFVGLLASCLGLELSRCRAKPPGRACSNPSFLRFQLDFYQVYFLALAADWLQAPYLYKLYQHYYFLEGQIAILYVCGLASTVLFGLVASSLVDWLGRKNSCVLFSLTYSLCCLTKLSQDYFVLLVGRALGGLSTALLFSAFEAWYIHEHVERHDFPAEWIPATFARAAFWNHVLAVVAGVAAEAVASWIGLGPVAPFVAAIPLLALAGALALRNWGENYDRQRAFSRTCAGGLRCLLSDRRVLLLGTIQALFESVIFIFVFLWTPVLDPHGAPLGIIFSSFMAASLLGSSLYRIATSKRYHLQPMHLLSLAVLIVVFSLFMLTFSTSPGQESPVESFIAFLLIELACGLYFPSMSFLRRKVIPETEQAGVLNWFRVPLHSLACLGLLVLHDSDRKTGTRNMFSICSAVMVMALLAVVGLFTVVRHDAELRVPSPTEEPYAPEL
Chain of UniProt Q9H3U5 (Q9H3U5 whole entry, looked up): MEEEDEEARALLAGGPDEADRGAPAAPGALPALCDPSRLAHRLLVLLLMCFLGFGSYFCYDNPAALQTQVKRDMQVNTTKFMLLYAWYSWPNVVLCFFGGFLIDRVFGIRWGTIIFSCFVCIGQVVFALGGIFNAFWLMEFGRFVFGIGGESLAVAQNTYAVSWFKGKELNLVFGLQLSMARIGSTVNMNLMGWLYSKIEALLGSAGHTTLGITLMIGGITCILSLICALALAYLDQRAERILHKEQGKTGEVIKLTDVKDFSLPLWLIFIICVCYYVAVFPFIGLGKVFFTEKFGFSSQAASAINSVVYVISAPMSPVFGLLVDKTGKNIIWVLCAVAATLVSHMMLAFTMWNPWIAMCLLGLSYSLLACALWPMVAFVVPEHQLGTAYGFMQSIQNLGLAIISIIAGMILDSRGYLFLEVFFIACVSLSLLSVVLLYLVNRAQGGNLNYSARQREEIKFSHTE
Chain of UniProt Q68DH5 (Q68DH5 whole entry, looked up): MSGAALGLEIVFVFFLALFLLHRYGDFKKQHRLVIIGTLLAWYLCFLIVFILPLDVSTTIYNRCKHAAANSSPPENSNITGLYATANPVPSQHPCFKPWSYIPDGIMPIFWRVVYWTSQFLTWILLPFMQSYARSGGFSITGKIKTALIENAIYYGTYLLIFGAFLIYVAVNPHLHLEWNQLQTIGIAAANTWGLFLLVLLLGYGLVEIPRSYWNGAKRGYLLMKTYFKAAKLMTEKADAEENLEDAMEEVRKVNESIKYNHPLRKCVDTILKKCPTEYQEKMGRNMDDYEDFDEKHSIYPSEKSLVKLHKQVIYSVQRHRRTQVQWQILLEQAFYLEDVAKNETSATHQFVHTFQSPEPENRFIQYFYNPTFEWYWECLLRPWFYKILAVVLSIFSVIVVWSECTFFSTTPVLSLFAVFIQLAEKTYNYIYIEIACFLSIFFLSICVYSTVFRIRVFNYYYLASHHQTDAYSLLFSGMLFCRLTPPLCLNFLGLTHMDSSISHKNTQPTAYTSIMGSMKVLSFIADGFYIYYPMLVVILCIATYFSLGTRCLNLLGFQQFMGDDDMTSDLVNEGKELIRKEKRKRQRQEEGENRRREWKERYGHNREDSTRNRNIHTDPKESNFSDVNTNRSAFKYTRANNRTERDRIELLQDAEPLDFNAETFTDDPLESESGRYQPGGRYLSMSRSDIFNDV
Chain of UniProt O95372 (O95372 whole entry, looked up): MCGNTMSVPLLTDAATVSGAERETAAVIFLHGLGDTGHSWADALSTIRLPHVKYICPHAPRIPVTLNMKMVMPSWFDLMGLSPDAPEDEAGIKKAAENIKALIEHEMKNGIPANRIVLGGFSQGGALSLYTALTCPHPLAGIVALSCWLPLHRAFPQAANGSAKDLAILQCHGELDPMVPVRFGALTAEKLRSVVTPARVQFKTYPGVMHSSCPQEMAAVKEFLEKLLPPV
Chain of UniProt A1L0T0 (A1L0T0 whole entry, looked up): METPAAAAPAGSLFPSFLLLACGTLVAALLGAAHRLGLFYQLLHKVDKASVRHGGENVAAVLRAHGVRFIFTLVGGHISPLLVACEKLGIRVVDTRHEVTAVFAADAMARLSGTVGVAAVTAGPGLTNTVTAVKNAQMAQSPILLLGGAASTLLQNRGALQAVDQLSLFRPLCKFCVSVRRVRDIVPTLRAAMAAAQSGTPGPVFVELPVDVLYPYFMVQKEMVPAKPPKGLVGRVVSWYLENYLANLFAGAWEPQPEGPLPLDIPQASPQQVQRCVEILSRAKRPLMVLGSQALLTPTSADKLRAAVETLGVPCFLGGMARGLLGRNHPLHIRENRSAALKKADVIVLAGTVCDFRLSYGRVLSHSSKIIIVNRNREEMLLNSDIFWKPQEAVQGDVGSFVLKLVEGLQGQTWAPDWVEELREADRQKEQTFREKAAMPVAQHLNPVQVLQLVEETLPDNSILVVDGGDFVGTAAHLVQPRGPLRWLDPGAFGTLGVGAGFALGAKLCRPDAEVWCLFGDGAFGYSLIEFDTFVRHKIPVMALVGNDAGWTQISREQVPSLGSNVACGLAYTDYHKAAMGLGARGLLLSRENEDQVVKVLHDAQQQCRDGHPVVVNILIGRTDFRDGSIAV
Chain of UniProt Q8WWC4 (Q8WWC4 whole entry, looked up): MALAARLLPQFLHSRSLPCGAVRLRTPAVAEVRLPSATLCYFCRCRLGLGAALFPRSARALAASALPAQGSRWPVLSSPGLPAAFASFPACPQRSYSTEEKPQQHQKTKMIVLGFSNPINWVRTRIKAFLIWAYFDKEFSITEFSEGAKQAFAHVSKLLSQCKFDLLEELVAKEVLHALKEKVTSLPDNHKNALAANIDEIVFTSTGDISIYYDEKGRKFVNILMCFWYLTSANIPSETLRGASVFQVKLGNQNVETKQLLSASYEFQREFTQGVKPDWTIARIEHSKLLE
Chain of UniProt P23368 (P23368 whole entry, looked up): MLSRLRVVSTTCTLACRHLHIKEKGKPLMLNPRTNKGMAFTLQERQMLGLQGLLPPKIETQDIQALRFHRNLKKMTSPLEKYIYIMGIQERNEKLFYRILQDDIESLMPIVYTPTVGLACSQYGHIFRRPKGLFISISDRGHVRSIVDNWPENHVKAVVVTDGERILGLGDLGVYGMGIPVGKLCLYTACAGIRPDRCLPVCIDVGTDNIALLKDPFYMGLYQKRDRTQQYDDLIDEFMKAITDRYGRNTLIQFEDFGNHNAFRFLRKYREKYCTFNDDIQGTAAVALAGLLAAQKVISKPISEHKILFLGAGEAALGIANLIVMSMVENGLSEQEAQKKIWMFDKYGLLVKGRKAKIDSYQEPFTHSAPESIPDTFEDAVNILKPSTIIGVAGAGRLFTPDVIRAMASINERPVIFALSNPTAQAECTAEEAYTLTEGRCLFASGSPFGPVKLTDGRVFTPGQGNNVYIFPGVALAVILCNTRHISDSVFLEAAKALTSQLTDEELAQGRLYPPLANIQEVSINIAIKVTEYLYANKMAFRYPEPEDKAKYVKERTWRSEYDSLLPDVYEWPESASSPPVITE
Chain of UniProt P49137 (P49137 whole entry, looked up): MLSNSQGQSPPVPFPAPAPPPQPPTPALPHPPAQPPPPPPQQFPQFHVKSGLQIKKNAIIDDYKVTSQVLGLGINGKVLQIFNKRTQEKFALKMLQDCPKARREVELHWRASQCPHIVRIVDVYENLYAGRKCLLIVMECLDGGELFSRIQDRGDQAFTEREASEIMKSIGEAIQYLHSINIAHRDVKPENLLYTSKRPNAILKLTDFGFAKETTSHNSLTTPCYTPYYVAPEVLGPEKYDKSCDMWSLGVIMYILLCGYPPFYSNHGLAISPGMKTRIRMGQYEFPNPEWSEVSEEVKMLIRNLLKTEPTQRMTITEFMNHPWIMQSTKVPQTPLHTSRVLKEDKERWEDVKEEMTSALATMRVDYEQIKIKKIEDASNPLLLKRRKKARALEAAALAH
Chain of UniProt P48449 (P48449 whole entry, looked up): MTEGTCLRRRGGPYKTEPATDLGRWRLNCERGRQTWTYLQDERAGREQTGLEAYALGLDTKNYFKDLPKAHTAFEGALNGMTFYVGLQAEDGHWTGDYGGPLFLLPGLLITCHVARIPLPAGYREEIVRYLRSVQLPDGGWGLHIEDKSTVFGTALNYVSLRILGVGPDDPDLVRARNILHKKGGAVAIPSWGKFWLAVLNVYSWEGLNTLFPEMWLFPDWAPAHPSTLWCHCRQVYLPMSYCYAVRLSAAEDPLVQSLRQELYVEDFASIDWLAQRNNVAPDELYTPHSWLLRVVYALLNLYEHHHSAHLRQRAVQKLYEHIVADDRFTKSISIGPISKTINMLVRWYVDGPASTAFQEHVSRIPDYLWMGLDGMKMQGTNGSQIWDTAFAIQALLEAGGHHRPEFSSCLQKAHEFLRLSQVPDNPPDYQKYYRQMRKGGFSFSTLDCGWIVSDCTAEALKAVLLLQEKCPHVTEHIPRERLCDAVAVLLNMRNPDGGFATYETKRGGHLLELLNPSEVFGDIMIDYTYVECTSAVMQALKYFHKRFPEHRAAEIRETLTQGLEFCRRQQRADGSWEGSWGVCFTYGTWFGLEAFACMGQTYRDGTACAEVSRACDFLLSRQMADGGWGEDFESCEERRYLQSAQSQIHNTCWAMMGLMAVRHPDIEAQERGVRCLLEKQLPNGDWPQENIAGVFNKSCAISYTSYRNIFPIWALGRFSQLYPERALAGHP
Chain of UniProt Q8NC56 (Q8NC56 whole entry, looked up): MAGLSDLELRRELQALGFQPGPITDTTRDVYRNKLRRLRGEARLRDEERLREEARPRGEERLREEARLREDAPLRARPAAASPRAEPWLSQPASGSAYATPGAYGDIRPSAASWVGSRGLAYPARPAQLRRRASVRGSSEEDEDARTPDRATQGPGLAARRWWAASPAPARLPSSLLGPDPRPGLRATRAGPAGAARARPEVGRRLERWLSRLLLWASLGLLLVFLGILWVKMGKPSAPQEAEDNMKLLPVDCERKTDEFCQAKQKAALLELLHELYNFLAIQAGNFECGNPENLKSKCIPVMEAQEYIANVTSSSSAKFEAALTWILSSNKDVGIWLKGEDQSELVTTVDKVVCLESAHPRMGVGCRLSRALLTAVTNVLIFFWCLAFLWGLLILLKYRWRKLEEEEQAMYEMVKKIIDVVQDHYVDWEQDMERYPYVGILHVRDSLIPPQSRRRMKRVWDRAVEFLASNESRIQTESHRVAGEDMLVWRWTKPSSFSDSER

Compound in the assay: c1cn2cc(-c3ccc4cn[nH]c4c3)nc(Nc3ccc(N4CCOCC4)cc3)c2n1 [entospletinib]
The assay can be described thus: log2 fold change, soluble protein after heating vs DMSO (PISA); higher = thermal stabilisation; K562 cells, 10 uM, 30 min; active = over 0.2 and 3.5 SD of the protein, either way, in both replicates (recomputed). An outline of the steps: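 Soluble protein was quantified by TMTpro 16plex LC-MS/MS after channel sums were equalised. It was obtained as the supernatant after 21,000xg for 90 min from pooled aliquots of K562 cells (2×10^6 cells/mL, 10 μM compound, 30 min) heated for 3 min across 48°C-58°C and extracted in PBS with 0.5% NP-40 at 4°C. Thermal stability values are relative to control samples and come from duplicates. They are given as log2 fold changes.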
For the target INPP5B (UniProt P32019), the log2 fold change was 0.026 (inactive). In the case of LEMD2 (UniProt Q8NC56), the log2 fold change is -0.039 (inactive). For MARK2 (UniProt E9PC69), the log2 fold change is 0.029 (inactive).

For the target MAIP1 (UniProt Q8WWC4), the log2 fold change is -0.003 (inactive).

Consider IRF2BPL (UniProt Q9H1B7), for which the log2 fold change was 0.001 (inactive).

For MFSD1 isoform 6 (UniProt Q9H3U5), the log2 fold change is 0.013 (inactive).

Take LTN1 isoform 3 (UniProt O94822): the log2 fold change was -0.001 (inactive). Under LENG8 (UniProt Q96PV6) stands 0.131 (inactive); under MAP4K2 (UniProt Q12851), 0.128 (inactive); under MAGOHB (UniProt Q96A72), 0.097 (inactive). Under MED1 (UniProt Q15648) stands 0.019 (inactive); under MAPK14 (UniProt Q16539), -0.006 (inactive).

For KMT2C isoform 3 (UniProt Q8NEZ4), the log2 fold change was 0.052 (inactive). Under LYPLA2 (UniProt O95372) stands 0.053 (inactive); under LSS (UniProt P48449), 0.004 (inactive); under ME2 (UniProt P23368), 0.008 (inactive).

As to KEL (UniProt P23276), the log2 fold change is -0.023 (inactive). Under IPO9 (UniProt Q96P70) stands 0.037 (inactive); under MAPRE3 (UniProt Q9UPY8), -0.041 (inactive). For the target IPO11 isoform 2 (UniProt Q9UI26), the log2 fold change is 0.022 (inactive). As to MARK3 (UniProt P27448), the log2 fold change is -0.024 (inactive). With IMMP1L (UniProt Q96LU5), the log2 fold change was -0.172 (inactive).

For KIAA1324L (UniProt A8MWY0), the log2 fold change was 0.028 (inactive). As to ILVBL (UniProt A1L0T0), the log2 fold change was -0.028 (inactive). For KLHL18 (UniProt O94889), the log2 fold change is -0.016 (inactive).

For the target ILF2 (UniProt Q12905), the log2 fold change is -0.103 (inactive).

On to MIF (UniProt P14174), for which the log2 fold change is 0.111 (inactive).

MFSD5 isoform 2 (UniProt Q6N075): the log2 fold change is -0.005 (inactive). For the target ITM2B (UniProt Q9Y287), the log2 fold change is -0.011 (inactive). Under MAPKAPK2 (UniProt P49137) stands -0.061 (inactive); under KIF1B isoform 3 (UniProt O60333), 0.041 (inactive). Under LMNB1 (UniProt P20700) stands -0.01 (inactive). Under LMBRD2 (UniProt Q68DH5) stands 0.024 (inactive).
